These results are taken from ChEMBL document CHEMBL3988442, “University of Dundee, Small-Polar-MMV Screening Library” (2021).

Common to all, as to design: scale not given: direction of the effect not stated beside the values
The target of assay [1] is Protein translocase subunit SecA (Escherichia coli (strain K12)) (UniProt P10408). Description: Assay to Identify E. coli SecA ATPase Inhibitors. The settings on record: 30 µM. It is filed as functional.
The target in assay [2] is T1, Ubiquitin-activating enzyme e1, putative (Leishmania donovani (strain BPK282A1)) (UniProt E9BSI1).
T1 sequence (whole entry): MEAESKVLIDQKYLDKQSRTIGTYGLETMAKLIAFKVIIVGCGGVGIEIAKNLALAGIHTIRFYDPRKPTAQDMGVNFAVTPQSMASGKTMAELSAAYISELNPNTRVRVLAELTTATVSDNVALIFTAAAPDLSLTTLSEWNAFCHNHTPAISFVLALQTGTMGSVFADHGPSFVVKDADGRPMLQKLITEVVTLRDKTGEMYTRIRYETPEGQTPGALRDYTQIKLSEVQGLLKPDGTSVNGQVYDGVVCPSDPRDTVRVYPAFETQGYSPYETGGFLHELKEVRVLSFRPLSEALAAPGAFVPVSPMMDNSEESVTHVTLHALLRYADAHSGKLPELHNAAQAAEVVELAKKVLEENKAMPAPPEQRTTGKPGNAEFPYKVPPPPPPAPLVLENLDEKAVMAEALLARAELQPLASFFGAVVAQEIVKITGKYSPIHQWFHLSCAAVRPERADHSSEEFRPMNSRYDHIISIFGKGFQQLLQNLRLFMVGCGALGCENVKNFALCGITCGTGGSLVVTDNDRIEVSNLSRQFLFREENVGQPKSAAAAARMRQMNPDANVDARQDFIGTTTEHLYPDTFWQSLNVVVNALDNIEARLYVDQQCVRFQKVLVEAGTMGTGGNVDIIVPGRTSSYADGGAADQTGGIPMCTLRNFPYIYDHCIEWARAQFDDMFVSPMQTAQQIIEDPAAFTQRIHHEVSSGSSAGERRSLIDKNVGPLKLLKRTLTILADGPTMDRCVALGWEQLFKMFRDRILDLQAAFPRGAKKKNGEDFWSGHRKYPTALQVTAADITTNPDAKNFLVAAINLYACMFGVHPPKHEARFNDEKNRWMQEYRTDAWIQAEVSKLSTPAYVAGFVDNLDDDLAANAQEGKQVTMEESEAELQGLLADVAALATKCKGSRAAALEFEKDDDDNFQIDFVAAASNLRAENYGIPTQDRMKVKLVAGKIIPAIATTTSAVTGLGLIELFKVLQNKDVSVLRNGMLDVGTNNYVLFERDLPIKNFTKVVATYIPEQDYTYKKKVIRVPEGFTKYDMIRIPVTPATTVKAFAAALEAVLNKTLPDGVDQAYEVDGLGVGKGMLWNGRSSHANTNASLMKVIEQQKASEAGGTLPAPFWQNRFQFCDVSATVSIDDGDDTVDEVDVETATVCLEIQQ
Description: Leishmania donovani Ubiquitin Activating Enzyme (LdE1). The settings on record: 30 µM. It is filed as functional.

In assay [3] the target is AMP-activated protein kinase, AMPK (Homo sapiens) (UniProt P54646+O43741+P54619+Q9UGJ0+Q9Y478+Q13131+Q9UGI9). As to the kind of experiment: AMP-dependent Kinase enzyme assay. An in vitro enzyme assay that detects ADP turnover that is directly proportional to AMPK activity. This uses naive AMPK that is activated during the assay with MK-8722. To be noted: 30 µM. Type of assay: functional.

The target in assay [4] is Sialic acid-binding Ig-like lectin 9 (Homo sapiens) (UniProt Q9Y336). As to the kind of experiment: Hs-Siglec9 ALPHAscreen SOP 20170721. To be noted: 10 µM.
The subject of assay [5] is Trypanosoma cruzi. Description: Trypanosoma cruzi phosphomannomutase and mannose-1-phosphate guanylyltransferase assay. Type of assay: functional. The settings on record: 10 µM.
Assay [6] has as its target T2, Arginase-2, mitochondrial (Homo sapiens) (UniProt P78540).
T2 sequence (whole entry): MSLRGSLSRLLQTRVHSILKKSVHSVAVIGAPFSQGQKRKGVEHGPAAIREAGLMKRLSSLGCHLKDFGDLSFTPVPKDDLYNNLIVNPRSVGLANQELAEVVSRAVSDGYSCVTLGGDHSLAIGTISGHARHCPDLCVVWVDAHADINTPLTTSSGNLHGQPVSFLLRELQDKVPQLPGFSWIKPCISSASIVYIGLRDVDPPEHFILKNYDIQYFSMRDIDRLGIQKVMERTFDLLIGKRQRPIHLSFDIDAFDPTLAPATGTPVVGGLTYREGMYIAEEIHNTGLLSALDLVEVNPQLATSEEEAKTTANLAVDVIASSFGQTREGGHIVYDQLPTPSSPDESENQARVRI
Description: in vitro enzyme assay to detect the production of urea directly proportional to the activity of Arginase II. Also: in the data most compounds retested in dose-response had high values. Type of assay: functional. The settings on record: 33.3 µM.

In assay [7] the target is T3, Proteasome subunit beta (Trypanosoma cruzi) (UniProt O96673).
T3 sequence (whole entry): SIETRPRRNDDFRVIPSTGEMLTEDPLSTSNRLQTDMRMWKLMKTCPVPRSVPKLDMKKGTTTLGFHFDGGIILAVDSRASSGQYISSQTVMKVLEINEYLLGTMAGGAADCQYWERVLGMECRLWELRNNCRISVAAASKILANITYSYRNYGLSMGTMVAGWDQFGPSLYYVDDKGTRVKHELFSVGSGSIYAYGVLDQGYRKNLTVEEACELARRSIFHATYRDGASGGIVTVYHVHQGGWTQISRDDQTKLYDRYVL
Description: Trypanosoma cruzi proteasome chymotrypsin-like activity (TcProtChymo) assay. Also: in the data most compounds retested in dose-response had high values. Type of assay: functional. To be noted: 9.37 µM.

Assay [8] is filed under the species Homo sapiens. As to the kind of experiment: To identify inhibition of the IFN signalling (Jak-Stat) pathway via expression of an eGFP reporter gene under the control of an IFN-stimulated response element (ISRE) containing MxA promoter. It is filed as functional. To be noted: 30 µM.
Assay [9] has as its target T4, Tyrosyl-tRNA synthetase, putative (Trypanosoma cruzi (strain CL Brener)) (UniProt Q4DSP6).
T4 sequence (whole entry): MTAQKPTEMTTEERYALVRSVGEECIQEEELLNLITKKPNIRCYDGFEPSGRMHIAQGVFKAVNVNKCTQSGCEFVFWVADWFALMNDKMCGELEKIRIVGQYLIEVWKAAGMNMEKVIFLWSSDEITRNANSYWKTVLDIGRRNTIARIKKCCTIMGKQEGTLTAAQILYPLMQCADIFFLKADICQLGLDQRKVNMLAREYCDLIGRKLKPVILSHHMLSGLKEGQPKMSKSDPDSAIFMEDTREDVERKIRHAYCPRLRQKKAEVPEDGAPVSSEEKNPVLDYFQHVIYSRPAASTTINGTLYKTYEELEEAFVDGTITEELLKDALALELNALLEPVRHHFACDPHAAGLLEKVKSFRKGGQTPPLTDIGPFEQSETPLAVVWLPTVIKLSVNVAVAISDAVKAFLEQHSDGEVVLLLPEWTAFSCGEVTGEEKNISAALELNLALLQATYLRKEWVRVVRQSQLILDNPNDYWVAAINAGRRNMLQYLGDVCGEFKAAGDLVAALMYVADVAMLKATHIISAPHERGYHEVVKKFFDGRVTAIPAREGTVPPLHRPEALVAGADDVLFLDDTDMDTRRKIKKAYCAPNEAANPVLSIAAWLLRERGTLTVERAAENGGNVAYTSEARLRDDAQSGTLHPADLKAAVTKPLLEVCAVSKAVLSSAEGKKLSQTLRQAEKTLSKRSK
As to the kind of experiment: Trypanosoma cruzi tyrosyl tRNA synthetase (TcYRS) _High Tyrosine SOP. Also: in the data most compounds retested in dose-response had high values. Type of assay: functional. To be noted: 30 µM.

For assay [10], the target named is T4, Tyrosyl-tRNA synthetase, putative (Trypanosoma cruzi (strain CL Brener)). Description: Trypanosoma cruzi tyrosyl tRNA synthetase (TcYRS) SOP. The settings on record: 30 µM. Type of assay: functional.
The target in assay [11] is Chromo domain-containing protein 1 (Saccharomyces cerevisiae (strain ATCC 204508 / S288c) (Baker's yeast)) (UniProt P32657). As to the kind of experiment: ScCHD-1 Enzyme Inhibition Assay. Also: in the data most compounds retested in dose-response had high values. It is filed as functional. The settings on record: 30 µM.

SMILES strings stand for the structures. For some of these results: Measured potencies and affinities stand elsewhere.

Chain of Chromo domain-containing protein 1 (Saccharomyces cerevisiae (strain ATCC 204508 / S288c) (Baker's yeast)) (P32657 whole entry, the tested form may be a part): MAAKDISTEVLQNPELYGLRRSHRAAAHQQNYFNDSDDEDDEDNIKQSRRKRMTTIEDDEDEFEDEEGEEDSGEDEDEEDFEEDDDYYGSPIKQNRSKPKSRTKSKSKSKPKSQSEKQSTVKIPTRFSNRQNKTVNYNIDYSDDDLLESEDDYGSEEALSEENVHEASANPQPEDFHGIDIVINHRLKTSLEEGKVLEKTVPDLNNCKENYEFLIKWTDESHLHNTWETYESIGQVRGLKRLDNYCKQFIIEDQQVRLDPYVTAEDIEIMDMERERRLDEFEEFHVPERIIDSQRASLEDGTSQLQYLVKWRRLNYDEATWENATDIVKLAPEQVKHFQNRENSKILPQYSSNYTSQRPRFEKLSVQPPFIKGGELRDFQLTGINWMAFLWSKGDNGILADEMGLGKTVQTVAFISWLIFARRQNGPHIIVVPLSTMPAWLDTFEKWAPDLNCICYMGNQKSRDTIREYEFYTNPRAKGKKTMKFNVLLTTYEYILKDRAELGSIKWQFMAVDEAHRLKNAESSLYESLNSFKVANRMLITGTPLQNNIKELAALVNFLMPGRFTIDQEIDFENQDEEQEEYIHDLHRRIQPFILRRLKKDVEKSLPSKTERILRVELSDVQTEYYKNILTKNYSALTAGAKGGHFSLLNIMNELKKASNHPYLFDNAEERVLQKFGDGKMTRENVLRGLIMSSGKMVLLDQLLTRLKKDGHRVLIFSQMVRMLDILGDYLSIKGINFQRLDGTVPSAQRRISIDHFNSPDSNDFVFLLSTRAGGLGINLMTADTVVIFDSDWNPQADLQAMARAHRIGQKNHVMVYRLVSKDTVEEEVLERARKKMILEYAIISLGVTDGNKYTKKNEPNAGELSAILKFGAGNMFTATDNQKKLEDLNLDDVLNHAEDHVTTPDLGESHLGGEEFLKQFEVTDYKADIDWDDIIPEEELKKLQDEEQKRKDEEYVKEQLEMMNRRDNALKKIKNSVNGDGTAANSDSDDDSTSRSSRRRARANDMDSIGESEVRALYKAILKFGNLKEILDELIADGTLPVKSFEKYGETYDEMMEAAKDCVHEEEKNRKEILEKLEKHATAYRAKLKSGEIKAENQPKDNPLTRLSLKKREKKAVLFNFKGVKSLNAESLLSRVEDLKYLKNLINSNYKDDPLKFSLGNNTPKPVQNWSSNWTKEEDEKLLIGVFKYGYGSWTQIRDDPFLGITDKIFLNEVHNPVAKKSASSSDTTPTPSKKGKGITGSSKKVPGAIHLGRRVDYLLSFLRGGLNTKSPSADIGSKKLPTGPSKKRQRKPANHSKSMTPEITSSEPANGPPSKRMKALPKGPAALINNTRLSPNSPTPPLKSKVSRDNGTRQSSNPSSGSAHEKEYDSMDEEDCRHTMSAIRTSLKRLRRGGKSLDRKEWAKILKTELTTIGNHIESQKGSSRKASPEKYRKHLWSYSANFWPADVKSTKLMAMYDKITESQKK
Chain of Protein translocase subunit SecA (Escherichia coli (strain K12)) (P10408 whole entry): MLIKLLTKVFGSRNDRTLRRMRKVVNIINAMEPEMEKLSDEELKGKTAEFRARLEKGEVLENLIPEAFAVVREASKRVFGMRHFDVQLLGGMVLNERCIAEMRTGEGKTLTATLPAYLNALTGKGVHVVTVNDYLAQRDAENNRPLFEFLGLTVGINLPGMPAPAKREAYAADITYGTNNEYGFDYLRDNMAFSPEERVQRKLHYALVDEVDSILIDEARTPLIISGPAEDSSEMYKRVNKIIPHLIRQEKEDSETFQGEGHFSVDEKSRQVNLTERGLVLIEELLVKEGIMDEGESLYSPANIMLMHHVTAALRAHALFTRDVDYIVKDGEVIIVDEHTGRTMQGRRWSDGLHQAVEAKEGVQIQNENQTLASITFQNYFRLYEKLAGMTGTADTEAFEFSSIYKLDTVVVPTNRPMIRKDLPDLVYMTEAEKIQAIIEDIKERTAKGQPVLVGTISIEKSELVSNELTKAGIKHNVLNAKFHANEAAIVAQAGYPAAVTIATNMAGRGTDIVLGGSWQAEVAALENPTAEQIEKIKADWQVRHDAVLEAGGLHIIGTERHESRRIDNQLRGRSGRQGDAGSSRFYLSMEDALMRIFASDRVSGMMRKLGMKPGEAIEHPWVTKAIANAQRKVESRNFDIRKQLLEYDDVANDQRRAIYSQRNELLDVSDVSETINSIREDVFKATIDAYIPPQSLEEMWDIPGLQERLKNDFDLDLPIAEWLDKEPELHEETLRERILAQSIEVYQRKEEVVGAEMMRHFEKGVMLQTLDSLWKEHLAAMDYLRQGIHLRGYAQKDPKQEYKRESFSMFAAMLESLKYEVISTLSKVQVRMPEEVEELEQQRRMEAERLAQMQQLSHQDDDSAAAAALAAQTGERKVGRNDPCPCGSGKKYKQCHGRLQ
Chain of Sialic acid-binding Ig-like lectin 9 (Homo sapiens) (Q9Y336 whole entry): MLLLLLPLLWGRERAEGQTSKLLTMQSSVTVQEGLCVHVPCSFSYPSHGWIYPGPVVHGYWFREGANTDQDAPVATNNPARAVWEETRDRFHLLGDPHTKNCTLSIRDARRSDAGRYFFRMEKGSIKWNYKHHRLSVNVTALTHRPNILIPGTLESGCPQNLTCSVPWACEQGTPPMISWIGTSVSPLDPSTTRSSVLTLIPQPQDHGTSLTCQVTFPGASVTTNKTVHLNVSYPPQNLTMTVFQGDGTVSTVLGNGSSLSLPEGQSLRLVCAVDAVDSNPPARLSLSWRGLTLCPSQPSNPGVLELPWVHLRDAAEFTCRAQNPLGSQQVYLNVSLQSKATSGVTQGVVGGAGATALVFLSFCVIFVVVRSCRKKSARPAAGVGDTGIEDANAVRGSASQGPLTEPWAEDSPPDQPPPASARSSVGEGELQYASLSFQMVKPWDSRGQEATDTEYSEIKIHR

As for `CS(=O)(=O)NCC(=O)NC1CCc2nccn2C1` (stereo unspecified), the Percent Effect in [1] was 0.138%; in [2], 5.33%; in assay [3] it was -3.96%; in [4], -2.36%; in assay [5], -7.69%; in assay [6], 1.56%. For the same compound, the Percent Effect is 12.7% in assay [7]; 2.1% in assay [8]; 4.92% in assay [9]; 8.64% in assay [10]; -13.2% in [11].

In the case of `O=C(c1ccn[nH]1)N1CCCC(n2cncn2)C1` (stereo unspecified), the Percent Effect is -7.58% in assay [1]; 11.4% in assay [2]; -2.36% in assay [3]; 4.37% in assay [4]; -0.718% in assay [5]; 0.645% in [6]. Also, the Percent Effect in assay [7] is 12.9%; in [8], 6.04%; in assay [9], 2.08%; in [10], 15.2%; in assay [11], -14.9%.

Consider `Fc1ccc(CCN2CCC(c3nnc(-c4cccnc4)o3)CC2)cc1`, for which the Percent Effect in assay [1] was -1.2%; in [2], 1.35%; in assay [3] it was 6.27%; in assay [4], -6.66%; in [5], -0.988%; in assay [6], -5.8%. In addition, the Percent Effect in assay [7] is 18.9%; in [8], 19.1%; in assay [9], 3.23%; in assay [10], 9.09%; in assay [11], -14%.

As for `CC(C)CCOCCNC(=O)Nc1cc(C(F)(F)F)c[nH]c1=O`, the Percent Effect is -7.54% in assay [1]; 8.11% in assay [2]; 3.62% in assay [3]; 2.66% in [4]; -0.464% in assay [5]; -0.924% in [6]. Moreover, the Percent Effect in [7] came out at 1.62%; in assay [8], 6.69%; in assay [9], 6.93%; in assay [10] it was 13.4%; in assay [11], 7.34%.

Regarding `Cc1ccc(C(CNCc2ccncc2)N2CCOCC2)s1` (stereo unspecified), the Percent Effect is -9.26% in [1]; -2.7% in assay [2]; -3.34% in assay [3]; 21.5% in [4]; -2.73% in [5]; 1.67% in assay [6]. In addition, the Percent Effect in [7] was 17.8%; in [8], 18.3%; in assay [9], 1.98%; in assay [10] it was -1.22%; in assay [11], -7.13%.

As to `CCCNC(=O)c1cnc(N(C)C)nc1COC`, the Percent Effect in assay [1] is -3.99%; in assay [2], 9.33%; in assay [3], 7.82%; in assay [4], 8.88%; in assay [5], 2.75%; in assay [6], -2.99%. The Percent Effect in assay [7] is 8.69%; in [8], 13.2%; in assay [9] it was 1.06%; in assay [10] it was 10.3%; in assay [11], -3.99%.

`CCC(=O)Nc1nnc(CCOc2cccc(OC)c2)s1`: the Percent Effect in assay [1] is -4.51%; in assay [2], -6.67%; in [3] it was 42.3%; in assay [4] it was 1.2%; in assay [5], -3.54%; in [6] it was -4.4%. For the same compound, the Percent Effect in assay [7] was 9.43%; in assay [8], 7.09%; in [9], 0%; in assay [10], -7.69%; in [11], -2%.

For the compound `Cc1cc(NC(=O)NCc2ccccn2)n(C)n1`, the Percent Effect in assay [1] is -3.34%; in assay [2] it was -6.33%; in assay [3] it was 3.11%; in assay [4], 5.94%; in [5] it was 0.103%; in assay [6] it was -2.37%. Moreover, the Percent Effect in assay [7] was 15.6%; in [8] it was -16.7%; in assay [9], 2.08%; in assay [10], 12.7%; in assay [11], -12.3%.

Regarding `COCC(NC(=O)c1ccc[nH]1)c1cccc(C(F)(F)F)c1` (stereo unspecified), the Percent Effect was -6.18% in assay [1]; 2.74% in assay [2]; -4.37% in assay [3]; 35.1% in assay [4]; 9.01% in assay [5]; 32.3% in assay [6]. Further, the Percent Effect was 4.79% in assay [7]; 3.46% in assay [8]; 0% in assay [9]; 10% in assay [10]; -5.6% in [11].

For `CCOC(=O)[C@]12CCCN(Cc3ccco3)C[C@H]1CN(CCN(C)C)C2`, the Percent Effect in assay [1] is -2.71%; in [2] it was 7.79%; in [3], 3.96%; in assay [4], 8.64%; in [5] it was -0.888%; in [6], -0.645%. For the same compound, the Percent Effect was 14.4% in assay [7]; 2.34% in assay [8]; 1.06% in assay [9]; 8.97% in [10]; -6.8% in assay [11].

Consider `CCc1ncc2c(n1)CN(Cc1nnc(C)o1)CC2`, for which the Percent Effect in [1] was -0.796%; in assay [2], 2.74%; in assay [3], -74%; in assay [4] it was 3.02%; in assay [5] it was 6.07%; in [6], 6.82%. Besides, the Percent Effect in [7] was 4.26%; in [8], -5.4%; in assay [9], 4.3%; in [10], 7.5%; in [11], -6.64%.
